Measurements taken from PubChem BioAssay AID618 (Sanford-Burnham Center for Chemical Genomics, 2007).
Out of some 87,000 compounds screened, about 540 (0.62%) were called active. Where a call stands in place of a potency, no number is given. This is one part of a sample in which actives are shown more often than they occur. The rule behind the calls is not given here. Potency and affinity values are given separately.

test: inhibitors of MT1-MMP promoter transcription, cell-based, luciferase reporter, luminescence (AID 618); conditions: MT1-MMP promoter luciferase reporter cells;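 note: actives suppress MT1-MMP promoter-driven transcription so potencies describe inhibitors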

Structure (SMILES)	outcome
Nc1nc(Nc2ccccc2)nc2ccccc12	active
COc1ccccc1NC(=O)CSc1nnnn1-c1ccc(C)cc1	inactive
COc1ccc(-c2nc3ccccc3c(=O)n2CCN2CCOCC2)cc1	inactive
Cc1cc(=O)[nH]c(-n2nc(C)cc2C)n1	inactive
COc1ccccc1/C=N/n1c(C)nnc1-n1nc(C)cc1C	inactive
CCCCOc1ccccc1C1NC(=O)NC(C)=C1C(=O)OCCOCC (centres undefined)	inactive
Cc1occc1-c1nc(-c2ccccn2)no1	inactive
O=C(CSc1ccc(-c2nc3ccccc3[nH]2)cn1)N1CCN(C(=O)c2ccco2)CC1	inactive
COc1ccc(C(=O)Nc2ccc(C)cn2)c(OC)c1	active
O=C(Cn1ncc2c(=O)oc3ccccc3c21)NCCN1CCN(c2ccccc2F)CC1	inactive
O=c1[nH]c(NCCO)nc2ncn(Cc3ccccc3)c12	inactive
CCCOc1ccc2ccccc2c1/C=N/n1c(C)nnc1-n1nc(C)cc1C	active
COc1ccc(C(=O)C(CN2CCOCC2)c2ccccc2)cc1F (centres undefined)	inactive
COc1ccc(-c2nnn(CC(=O)NCc3ccccc3)n2)cc1OC	inactive
CCCn1c(=S)[nH]c2cc(OC)c(OC)cc2c1=O	inactive
O=S(=O)(c1ccc2c(c1)OCCO2)N1CCN(c2nc3ccccc3s2)CC1	inactive
CC(C)(C)NC(=O)Nc1ccc2nccnc2c1	inactive
CS(=O)(=O)c1ccc2nc(NC(=O)c3ccco3)sc2c1	inactive
O=c1c2ccccc2nc2n1CCC2	inactive
CCN1C(=O)C2C(c3ccccc3F)NC(Cc3ccc(O)cc3)(C(=O)OC)C2C1=O (centres undefined)	inactive
CCCn1nnc(NC(=O)c2cccc(Cl)c2)n1	inactive
Cc1cc2c(c(=O)n1Cc1ccccn1)C(C(C)C)C(C#N)=C(N)O2 (centres undefined)	inactive
CC1=CC(C)(C)N2C(=O)C3(C(C#N)=C(N)Oc4cc(O)ccc43)c3c(C)c(C)cc1c32 (centres undefined)	inactive
CCOc1ccccc1NC(=O)C1CCCN(C(=O)NCc2ccccc2)C1 (centres undefined)	inactive
O=C(CSc1nc2ccccc2[nH]1)Nc1cc(C(F)(F)F)ccc1N1CCOCC1	inactive

Structure (SMILES)	outcome
CCOC(=O)c1c(NC(=O)CN(C)C)sc(C(=O)N(CC)CC)c1C	inactive
CCOc1ccc(C(=O)Nc2cccc(C)n2)cc1	active
Nc1nonc1/C(=N/O)N1CCN(CCO)CC1	inactive
CC1=CCC(C(=O)O)C(C(=O)Nc2nc3ccc(S(C)(=O)=O)cc3s2)C1 (centres undefined)	inactive
COCCn1c(C)cc(C(=O)CSc2nncn2-c2ccccc2)c1C	inactive
CCc1cc(=O)oc2cc(OCC(=O)N3CCc4ccccc43)ccc12	inactive
CC(CN1CCOCC1)OC(=O)c1ccccc1Br (centres undefined)	inactive
COc1ccc2nc(NC(=O)c3ccoc3C)sc2c1	inactive
O=C(/C=C/Nc1cccc([N+](=O)[O-])c1)c1cccs1	inactive
CN(C)CCCN1c2ccccc2Sc2ccccc21	inactive
COc1cc(C)c(C(C)C)cc1S(=O)(=O)n1ccnc1	inactive
CCc1ccc(OCc2nc(-c3ccccn3)no2)c(Br)c1	active
O=C(Nc1nc(-c2ccc3c(c2)OCO3)cs1)C1COc2ccccc2O1 (centres undefined)	inactive
N=C1C(c2ccc(Br)cc2)=C(O)C2CCc3ccccc3N12 (centres undefined)	inactive
CC(Oc1ccc(Cl)cc1Cl)C(=O)NCc1ccncc1 (centres undefined)	inactive
CCOC(=O)CSC1=C(C#N)C(c2ccccc2OC)CC(=O)N1 (centres undefined)	inactive
Cc1cc(C)cc(OCc2nc3ncc(Br)cc3[nH]2)c1	inactive
Cc1ccc2nc(N/N=C\c3ccc([N+](=O)[O-])o3)nc(-c3ccccc3)c2c1	inactive
COc1ccc(OC)c(S(=O)(=O)Nc2ccc(CC(=O)O)cc2)c1	inactive
O=C(CSc1nnc(CNC(=O)c2cccs2)o1)NCCc1ccccc1	inactive
CCOc1ccc(OCc2ccc(C(=O)N3CCOCC3)cc2)cc1	inactive
CCOC(=O)COc1cccc2c(=O)n(CC(=O)NCc3ccc4c(c3)OCO4)ccc12	inactive
COCCCNS(=O)(=O)c1ccc2c(c1)CCN2C(C)=O	inactive
COc1ccc(OCc2ccc(C(=O)O)cc2)cc1	inactive
CC(C)NC(=O)c1ccccc1NC(=O)CN(c1ccc2c(c1)OCO2)S(C)(=O)=O	inactive

Structure (SMILES)	outcome
CCc1ccc(NC(=O)C(=O)NCCN2CCN(C(=O)c3ccco3)CC2)cc1	inactive
CCCCCCc1ccc(-c2ncc(N)cn2)cc1	active
O=C(Nc1ccc(F)cc1)c1ccccc1	inactive
CCCS(=O)(=O)C(=C(Nc1ccc(OC)cc1)Nc1ccc(OC)cc1)S(=O)(=O)CCC	inactive
CCCNC(=O)Cn1cnc2sc(C(=O)NCCN(CC)CC)c(C)c2c1=O	inactive
O=C(COc1ccc(CO)cc1)Nc1ccc(F)cc1	inactive
Nc1ccc2oc(-c3cccc(Br)c3)nc2c1	inactive
COc1ccccc1CC(=O)N1CCN(c2cccc(C(F)(F)F)c2)CC1	inactive
CCn1c(COc2cccc(C)c2)nnc1SCC(=O)Nc1cccc(C(=O)OC)c1	inactive
Cc1nnc(C)n1/N=C/c1ccc2c(c1)OCCO2	inactive
COc1ccc(CC(=O)Nc2cc(C)ccn2)cc1	inactive
Cc1ccc(C2CC(c3ccco3)n3nc(N)nc3N2)cc1 (centres undefined)	inactive
O=c1[nH]c(CN2CCN(c3ccc([N+](=O)[O-])cc3)CC2)nc2ccsc12	inactive
COC(=O)C(C)Oc1ccc(=O)[nH]n1 (centres undefined)	inactive
Cc1ccc(C2CC(c3ccco3)n3ncnc3N2)cc1 (centres undefined)	inactive
CC1=C/C(=N\OS(=O)(=O)c2ccccc2)C=CC1=O	inactive
O=c1c2ccccc2ncn1Cc1nc2ccccc2s1	inactive
CCCOc1ccccc1C1CC(=O)NC2=C1C(=O)CCC2 (centres undefined)	inactive
CCOC(=O)Nc1cccc(Nc2ccccc2)c1	inactive
CCN(CC)S(=O)(=O)c1ccc2nc(NC(=O)c3cccs3)sc2c1	inactive
Cc1cc(N2CCCCC2)n2ncc(-c3ccccc3)c2n1	inactive
COc1ccc(NC(=S)N/C(=N/CS(=O)(=O)c2ccccc2)c2ccccc2)cc1	inactive
COc1ccc(CNc2ccccc2SC)cc1OC	inactive
O=C(NCc1ccccc1)c1ccc(Oc2ccc(C(=O)NCc3ccccc3)cc2)cc1	inactive
